Experimental data as given in PubChem BioAssay (NCATS).
Records with an inconclusive call do not appear. Active and inactive are the calls of the source. Calls follow the shape of the dose curve; as a rule, active = well fitted inhibition curve with a large enough effect; inconclusive = small, poorly fitted or top-dose-only effect; inactive = flat fitted curve, though single readings scatter. Where a SMILES comes first, the peptide text is derived from it. Bridges are numbered along the chain shown (N, C = ends). [ ]: non-standard residue; d: D form. hArg = N=C(N)NCCCC[C@H](N)C(=O)O; Mpa = O=C(O)CCS

Assays:
Assay in all cases: qHTS profiling for inhibitors of Plasmodium falciparum proliferation (AID 504749); also: nearly all actives have a fitted effect of over 60% in size
Details in all cases: P. falciparum in erythrocytes, SYBR Green DNA, 72 h; series mostly up to 28.7 µM
[1] = system: CP260
Method in brief: (§1)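 Readout was DNA-dye fluorescence from lysed cultures, ex 485/em 535 nm. Parasitized red cells had grown 72 h with compound; data scaled between 0.29 uM artemisinin and DMSO wells and corrected using vehicle-only plates.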

[2] = system: CP262
Method in brief: as §1

[3] = system: CP265
Method in brief: as §1

[4] = system: CP266
Method in brief: as §1

[5] = system: CP268
Method in brief: as §1

[6] = system: CP269
Method in brief: as §1

[7] = system: CP286
Method in brief: as §1

[8] = system: CP291
Method in brief: as §1

[9] = system: CP305
Method in brief: as §1

[10] = system: CP297
Method in brief: as §1

Measured: Potency

COc1ccccc1OC(=O)Oc1ccccc1OC
not listed: [10]
inactive: all other assays above

CC1CCc2cc(F)cc3c(=O)c(C(=O)O)cn1c23 (stereo unspecified)
not listed: [8]
inactive: all other assays above

Nc1ncnc2c1ncn2[C@@H]1O[C@H](COP(=O)(O)O)[C@@H](O)[C@H]1O
inactive: all assays above

CCOc1cc(NC(C)=O)ccc1C(=O)OC
not listed: [4]
inactive: all other assays above

O=C(OOC(=O)c1ccccc1)c1ccccc1
not listed: [10]
inactive: all other assays above

Cc1c(C)c2c(c(C)c1OC(=O)c1cccnc1)CC[C@@](C)(CCC[C@H](C)CCC[C@H](C)CCCC(C)C)O2
not listed: [4]
inactive: all other assays above

CN(C/C=C/C#CC(C)(C)C)Cc1cccc2ccccc12
not listed: [7]
inactive: all other assays above

CN1CCCN=C1COC(=O)C(O)(c1ccccc1)C1CCCCC1 (stereo unspecified)
not listed: [8]
inactive: all other assays above

O=C(c1ccccc1)C(O)c1ccccc1 (stereo unspecified)
not listed: [8]
inactive: all other assays above

Cc1ccsc1C(=CCCN1CCC[C@@H](C(=O)O)C1)c1sccc1C
not listed: [4] | [9]
inactive: all other assays above

O=C(O)Cc1cn(-c2ccccc2)nc1-c1ccc(Cl)cc1
inactive: all assays above

NC(=O)[C@@H]1CSSCCC(=O)N[C@@H](CCCCN=C(N)N)C(=O)NCC(=O)N[C@@H](CC(=O)O)C(=O)N[C@@H](Cc2c[nH]c3ccccc23)C(=O)N2CCC[C@H]2C(=O)N1 ([Mpa][hArg]GDWPC-NH2; disulfide 1-7)
not listed: [4]
inactive: all other assays above

O=C(Cn1ccnc1[N+](=O)[O-])NCCO
not listed: [10]
inactive: all other assays above

Cc1onc(-c2ccccc2)c1-c1ccc(S(N)(=O)=O)cc1
inactive: all assays above

CC(C)=CCC/C(C)=C/CO
inactive: all assays above

Cc1c(C(=O)NCCO)[n+](=O)c2ccccc2n1[O-]
inactive: all assays above

Cc1ccc(C(C)C)c(O)c1
inactive: all assays above

Cc1ncc(CO)c(CN)c1O
not listed: [2]
inactive: all other assays above

CCOC(N)=O
not listed: [1]
inactive: all other assays above

NS(=O)(=O)c1ccc(C(=O)O)cc1
not listed: [2]
inactive: all other assays above

CCOc1ccc(C(=O)OCCN(CC)CC)cc1
not listed: [2]
inactive: all other assays above

NCc1ccc(S(N)(=O)=O)cc1
not listed: [1] | [3]
inactive: all other assays above

COc1cc(C(=O)NCCCCCC(=O)O)cc(OC)c1OC
not listed: [1]
inactive: all other assays above
